Experimental data as given in PubChem BioAssay AID623870 (Broad Institute, 2012).
Among all 390,000 compounds or so, about 2,600 (0.67%) were called active. Only a selection was taken, and actives are over-represented in it overall. Values without a mark were called inactive.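 Rule for the calls: active = mean inhibition of replicates at least 50% and at least half of replicates each reaching 50%; inconclusive = half or more replicates reach 50% but mean below 50%; inactive = the rest.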

What follows are compounds tested against Transforming acidic coiled-coil-containing protein 3 (Homo sapiens) (UniProt Q9Y6A5) (assay: disruptors of ARNT/TACC3 protein interaction, primary screen, biochemical, AlphaScreen, single concentration (AID 623870;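 note: 0% = complete ARNT plus TACC3 wells and 100% = ARNT alone without TACC3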)). Settings: AlphaScreen His-ARNT PAS-B/GST-TACC3 binding, luminescence; at 9.99 µM; stronger effect = higher value; TACC3 fragment carries E629A point mutation.
With `O=C(C[C@@H]1CC[C@H]2[C@@H](COC[C@H](O)CN2C(=O)Nc2ccc(Cl)cc2)O1)NCC1CC1` the inhibition was -0.418%. Compound `C[C@H](CO)N1C[C@H](C)[C@@H](CN(C)Cc2ccc(-c3ccccc3)cc2)Oc2ccc(NC(=O)CCCN(C)C)cc2CC1=O` has an inhibition of 31.9%. For `CCN(CC)c1ccc(/C=N/NC(=O)c2cnccn2)c(O)c1`, the inhibition was 53.5% (active). `CO[C@@H]1CC[C@@H]2CCOc3ccc(C#N)cc3C(=O)N(C)C[C@H](c3ccccc3)CC(=O)N(C)C[C@H]1O2` gave an inhibition of -7.48%. For `O=C(Nc1nnc(-c2ccco2)o1)c1ccc(S(=O)(=O)N2CCOCC2)cc1`, the inhibition was 79.1% (active). In the case of `CC(C)C#Cc1cnc2c(c1)C(=O)N([C@H](C)CO)C[C@H](C)[C@@H](CN(C)C(=O)Nc1cc(F)ccc1F)O2`, the inhibition is reported as 2.21%. `CN(C(=O)c1ccccc1)c1nccnc1C#N` was tested, and the inhibition was 48.5% (active). In the case of `C[C@@H]1CN([C@H](C)CO)C(=O)c2cc(NS(=O)(=O)c3ccccc3)ccc2O[C@H]1CN(C)S(=O)(=O)c1cccs1`, the inhibition is reported as 0.265%. `Nc1nnnn1/N=C/c1cccc(Br)c1` gave an inhibition of 3.65%. In the case of `Cc1nnc(N/N=C/c2ccccn2)[nH]c1=O`, the inhibition is reported as 61.4% (active). Work on `Nc1nonc1-n1nnc(C(=O)N/N=C/c2cc(Br)ccc2O)c1CSC1=NCCS1` yielded an inhibition of 17.4%. In the case of `N#Cc1c(N2CCCCC2)nc(N)c2c(N)nc(SCC(=O)O)cc12`, the inhibition is reported as 80.8% (active). `Cc1cc(S(=O)(=O)NCc2ccccn2)c(Cl)cc1Cl` showed an inhibition of -1.4%. `COc1c(O)ccc2c1CN1CCc3cc4c(cc3C1C2)OCO4` (centres undefined) was tested, and the inhibition was 59.9% (active). Compound `CCCC(=O)Nc1ccc2c(c1)OC[C@H](C)N(CCC)C[C@@H](C)[C@@H](OC)CN(C)C2=O` has an inhibition of 1.16%. With `O=C(CCCO)N/N=C/c1cc(Br)ccc1O` the inhibition was 80.7% (active). Work on `O=C(C[C@@H]1C=C[C@@H](NC(=O)c2ccccc2)[C@H](CO)O1)NCCc1ccncc1` yielded an inhibition of -9.84%. With `O=C(C[C@H]1C[C@H]2c3cc(NC(=O)Nc4ccccc4F)ccc3O[C@H]2[C@H](CO)O1)NCc1ccccn1` the inhibition was -10.9%. With `Cc1ccccc1S(=O)(=O)N1C[C@H](O)COC[C@H]2O[C@H](CC(=O)N3CCCCC3)CC[C@@H]21` the inhibition was 1.95%. For `C[C@@H]1CN([C@H](C)CO)C(=O)c2ccccc2-c2ccccc2CO[C@@H]1CN(C)S(=O)(=O)CC(F)(F)F`, the inhibition was -0.141%. `COc1ccc(S(=O)(=O)N(C)C[C@@H]2Oc3ncc(C#Cc4ccc(F)cc4)cc3C(=O)N([C@H](C)CO)C[C@@H]2C)cc1` gave an inhibition of -1.03%. `Cc1cccc(-n2cnc(C(=O)Nc3cccnc3)c2)n1` showed an inhibition of -3.7%. `C/C=C/c1cnc2c(c1)C(=O)N([C@@H](C)CO)C[C@@H](C)[C@H](CN(C)Cc1ccccc1)O2` showed an inhibition of -2.09%. For `C[C@H]1CN([C@@H](C)CO)C(=O)Cc2cc(NC(=O)CCC(F)(F)F)ccc2O[C@H]1CN(C)C(=O)NC1CCCCC1`, the inhibition was -6.06%. In the case of `O=C(COC(=O)CCCN1C(=O)c2cccc3cccc(c23)C1=O)NC1CCS(=O)(=O)C1` (centres undefined), the inhibition is reported as 7.07%. In the case of `CNC[C@@H]1OCCCC[C@H](C)Oc2ccc(NS(=O)(=O)c3ccc(F)cc3)cc2C(=O)N([C@@H](C)CO)C[C@@H]1C`, the inhibition is reported as -1.03%. With `CSc1cccc(NC(=S)N(C(C)C)C(C)c2ccccn2)c1` (centres undefined) the inhibition was 19%. With `COc1ccc(NC(=O)N2C[C@H](O)COC[C@H]3O[C@@H](CC(=O)N4CCN(C)CC4)CC[C@@H]32)cc1` the inhibition was 0.747%. With `Oc1ccc(Br)cc1/C=N/Nc1ccccn1` the inhibition was 44.2% (active). `C[C@@H]1CN([C@@H](C)CO)C(=O)Cc2cc(NC(=O)Nc3ccc(F)cc3)ccc2O[C@@H]1CN(C)S(=O)(=O)c1ccccc1` gave an inhibition of 2.95%. `Cc1ccc(S(=O)(=O)N(C)C[C@H]2Oc3c(NC(=O)C4CC4)cccc3C(=O)N([C@@H](C)CO)C[C@@H]2C)cc1` was tested, and the inhibition was -6.68%. `COC(=O)CC1=NN(c2nc(C)cc(C)n2)C(=O)C1` was tested, and the inhibition was 13.9% (active). Compound `O=C(C[C@H]1CC[C@H]2[C@@H](COC[C@@H](O)CN2Cc2ccccc2F)O1)NCc1ccccc1F` has an inhibition of -10%. With `O=C(N/N=C/c1cccc2cccnc12)[C@H]1C[C@@H]1c1ccccc1` the inhibition was 73.3% (active). Compound `CO[C@@H]1CN(C)C(=O)c2ccc(NC(=O)Nc3cc(Cl)cc(Cl)c3)cc2OC[C@H](C)NC[C@H]1C` has an inhibition of 17.2%. `O=C(O)C[C@@H]1C[C@@H]2c3cc(NC(=O)Nc4ccccc4)ccc3O[C@@H]2[C@H](CO)O1` gave an inhibition of -4.96%. `C[C@@H]1CN([C@H](C)CO)C(=O)c2cc(NC(=O)Nc3ccc4c(c3)OCO4)ccc2O[C@@H]1CN(C)C(=O)Nc1ccc(F)cc1` gave an inhibition of 14%. `O=C(N[C@@H]1CC[C@@H](CCn2cc(-c3ccccn3)nn2)O[C@@H]1CO)c1ccccc1` was tested, and the inhibition was 40.7%. For `O=C(CN1C(=O)COc2ccccc21)Nc1ccc(F)cc1`, the inhibition was 55.9% (active). `O=C(C[C@@H]1CC[C@@H]2[C@H](COC[C@@H](O)CN2Cc2ccc(F)cc2)O1)NCc1ccncn1` showed an inhibition of -1.34%. For `N/C(Cc1ccc([N+](=O)[O-])cc1)=N\OC(=O)COc1ccc2ccccc2c1`, the inhibition was 1.55%. With `C[C@@H]1CN([C@@H](C)CO)S(=O)(=O)c2ccc(C3=CCCC3)cc2O[C@H]1CN(C)C(=O)CC1CC1` the inhibition was 3.76%. In the case of `O=C(CCNC(=O)c1ccccc1)NN=Cc1ccc(Br)o1`, the inhibition is reported as 0.9%. `CC1(c2ccc(Cl)cc2Cl)NC(=O)N(CC(=O)Nc2cccnc2Cl)C1=O` (centres undefined) showed an inhibition of 0.909%. `COc1ccc(S(=O)(=O)N2CCCCN3[C@H](CO)[C@H](c4ccc(C5=CCCCC5)cc4)[C@@H]3C2)cc1` showed an inhibition of -0.894%. With `CCOC(=O)C1CCN(C(=O)C2CCN(S(=O)(=O)c3c(C)noc3C)CC2)CC1` the inhibition was 46.8% (active). Compound `O=C(CCN1C(=O)C2C3C=CC(C3)C2C1=O)Nc1ccccc1F` (centres undefined) has an inhibition of -30.3%. For `Cc1noc(C)c1S(=O)(=O)N(C)C[C@H]1OCCCC[C@H](C)Oc2ccc(NS(=O)(=O)c3ccccc3)cc2C(=O)N([C@H](C)CO)C[C@@H]1C`, the inhibition was -5.63%. `CCCc1[nH]nc2c1C(c1ccc(Br)s1)C(C#N)=C(N)O2` (centres undefined) showed an inhibition of 3.43%. With `CCOC(=O)c1nn(-c2cccc(C)c2)cc1C(=O)c1ccccc1` the inhibition was 25.6%. In the case of `COc1ccc(-c2ccc3c(c2)O[C@H](CN(C)Cc2ccccc2C(=O)O)[C@H](C)CN([C@@H](C)CO)S3(=O)=O)cc1`, the inhibition is reported as 5.2%. Compound `Cc1cccc(NC(=O)C(C)N2C(=O)C3C4CC(C(Br)C4Br)C3C2=O)c1` (centres undefined) has an inhibition of 5.02%. In the case of `C[C@H](CO)N1C[C@H](C)[C@H](CN(C)C(=O)NC2CCCCC2)Oc2c(NC(=O)C3CC3)cccc2C1=O`, the inhibition is reported as -12.2%. For `C[C@@H]1CN([C@H](C)CO)C(=O)Cc2cc(NC(=O)CCCN(C)C)ccc2O[C@H]1CN(C)CC1CCCCC1`, the inhibition was 0.403%. In the case of `C[C@@H]1CN([C@@H](C)CO)C(=O)c2cc(C3=CCCC3)cnc2O[C@@H]1CN(C)C(=O)Cc1ccncc1`, the inhibition is reported as 3.47%. `CN(c1ccccc1)S(=O)(=O)c1ccc(C(=O)N2CCN(c3ccccc3Cl)CC2)cc1` showed an inhibition of -20.3%. For `CCc1nnc(NC(=O)CCN(c2ccc(C)cc2)S(=O)(=O)c2ccccc2)s1`, the inhibition was 2%. In the case of `CCC(=O)N(C)C[C@H]1Oc2cc(-c3ccccc3F)ccc2S(=O)(=O)N([C@H](C)CO)C[C@@H]1C`, the inhibition is reported as -1.89%. Compound `C[C@@H]1CN([C@@H](C)CO)C(=O)c2cc(NC(=O)C3CCCCC3)ccc2O[C@@H]1CN(C)S(=O)(=O)c1ccc(F)cc1` has an inhibition of -1.9%. For `O=C(NCCCn1ccnc1)c1cc(Br)c(Br)s1`, the inhibition was 15.4%. `Cc1noc(C)c1S(=O)(=O)N(C)C[C@@H]1OCCCC[C@H](C)Oc2ccc(NC(=O)Nc3ccc4c(c3)OCO4)cc2C(=O)N([C@H](C)CO)C[C@H]1C` was tested, and the inhibition was -0.948%. In the case of `CC(C)c1ccc(Cc2nnc(NCCCO)[nH]c2=O)cc1`, the inhibition is reported as -6.28%. Compound `O=c1/c(=C/c2ccc(CNS(=O)(=O)c3ccccc3)o2)sc2n1CCN=2` has an inhibition of 40.1%. Compound `NC(=O)C1CCN(C(=O)COc2cccc3cccnc23)CC1` has an inhibition of -5.01%. `O=C(Nc1cc(F)ccc1F)N1CCCCN2[C@H](C1)[C@H](c1ccc(-c3cccnc3)cc1)[C@@H]2CO` gave an inhibition of -4.21%. `C#CCOCCOCCOCCNc1nc(N2CCN(C(=O)CCCCCCCCCCNC(=O)[C@H]([C@@H](C)CC)n3cc(CCCCN=C(N)N)nn3)CC2)nc(N2CCN(C(=O)CCCCCCCCCCNC(=O)[C@H](CO)n3cc(CCCSC)nn3)CC2)n1` was tested, and the inhibition was 9.17%. Compound `O=C(c1cccs1)N(C(=O)c1cccs1)c1ccccn1` has an inhibition of 0.575%. In the case of `CCOc1cccc(/C=N/N2C(=O)CSC2=S)c1O`, the inhibition is reported as 59.8% (active). Compound `CCOc1cc(CNCc2ccccn2)ccc1OCC(=O)NC(C)(C)C` has an inhibition of 36.2%. `CCCC#Cc1ccc2c(c1)O[C@@H](CN(C)C(=O)CC)[C@@H](C)CN([C@H](C)CO)S2(=O)=O` showed an inhibition of 5.6%. For `COc1ccc(S(=O)(=O)Nc2cccc3c2O[C@@H](CN(C)S(=O)(=O)c2ccccc2)[C@@H](C)CN([C@@H](C)CO)C3=O)cc1`, the inhibition was 1.77%. `Cc1ccccc1Nc1nc(N)nc(CSc2nnc3ccccn23)n1` showed an inhibition of -0.395%. For `O=C(COc1ccccc1F)Nc1nc(-c2ccccn2)cs1`, the inhibition was 69.7% (active). In the case of `C#CCOCCOCCOCCNc1nc(N2CCN(C(=O)[C@H](CCCCN)n3cc([C@@H](N)C(C)CC)nn3)CC2)nc(N2CCN(C(=O)[C@H](Cc3ccc(O)cc3)n3cc([C@@H](N)C(C)CC)nn3)CC2)n1` (some centres undefined), the inhibition is reported as 45.7% (active).
